Reference: PubChem BioAssay (NCATS)
Records with an inconclusive call do not appear. Calls of active or inactive are those of the source. Calls follow the shape of the dose curve; as a rule, active = well fitted cell-killing curve with a large enough effect; inconclusive = small, poorly fitted or top-dose-only effect, or effect the other way; inactive = no such curve, though single readings can be large or run the other way.
Potency is read from the fitted curve at half-maximal effect.

Assay: Quantitative High-Throughput drug screen in 47 multiple myeloma cell lines against the NCATS MIPE library collection: OCIMY5_PLB cell viability assay (AID 1918988); also: nearly all actives have a fitted effect of over 65% in size
Conditions: OCI-MY5 myeloma viability, ATP luminescence, 48 h; series mostly up to 45.8 µM
Method in brief: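 Cells were exposed to library compounds for 48 hours, after which ATP was measured by CellTiter-Glo. Signal was taken as median relative luminescence units.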
With C[C@@H](NC(=O)c1ncnc(N)c1Cl)c1ncc(C(=O)Nc2cc(C(F)(F)F)c(Cl)cn2)s1 the Potency was 9.35 µM (active).
With CN(C)CC[C@H](CSc1ccccc1)Nc1ccc(S(=O)(=O)NC(=O)c2ccc(N3CCN(Cc4ccccc4-c4ccc(Cl)cc4)CC3)cc2)cc1[N+](=O)[O-] the Potency was 0.0469 µM (active).
For O=c1[nH]c(=O)n([C@H]2C[C@@H](O)[C@@H](CO)O2)cc1I, the Potency was “inactive”.
In the case of CON(C)C(=O)N1N=C(c2cc(F)ccc2F)S[C@]1(CCCN)c1ccccc1, the Potency is reported as “inactive”.
For N#CC(c1ccnc(NCCc2cccnc2)n1)c1nc2ccccc2s1 (centres undefined), the Potency was 13.2 µM (active).
For Cc1cnc(-c2cc(N3CCN(C(=O)CCS(C)(=O)=O)CC3)ncc2Cl)c(C)c1, the Potency was 2.96 µM (active).
With CN1CCN(c2ncc(-c3cc(Cl)cc(Cl)c3Cl)c(N)n2)CC1 the Potency was “inactive”.
In the case of CCC[C@H](Nc1nc(-c2ccc(NC(=O)NCC)c(OC)c2)ncc1C)c1cccnc1, the Potency is reported as 0.0166 µM (active).
With NS(=O)(=O)c1cc(Cl)c(Cl)c(S(N)(=O)=O)c1 the Potency was “inactive”.
For CCN(CC)CCCCNc1nc2cc(Cl)c(Cl)cc2nc1-c1ccc(-c2cccs2)s1, the Potency was 7.43 µM (active).
With CO[C@H]1/C=C\O[C@@]2(C)Oc3c(C)c(O)c4c(O)c(c(C=NN5CCN(C6CCCC6)CC5)c(O)c4c3C2=O)NC(=O)C(C)=CC=C[C@H](C)[C@H](O)[C@@H](C)[C@@H](O)[C@@H](C)[C@H](OC(C)=O)[C@H]1C the Potency was 0.418 µM (active).
For COc1cc(C=CC(=O)O)ccc1O, the Potency was “inactive”.
In the case of Cc1ccccc1-n1c(Cn2nc(-c3cccc(O)c3)c3c(N)ncnc32)nc2cccc(C)c2c1=O, the Potency is reported as 10.5 µM (active).
In the case of Cc1ccc2c(=O)c3cccc(CC(=O)O)c3oc2c1C, the Potency is reported as 18.7 µM (active).
In the case of O=C(Nc1ccc(OC(F)(F)F)cc1)c1sccc1NCc1ccnc2ccccc12, the Potency is reported as 2.96 µM (active).
For COc1ccnc(CS(=O)c2nc3ccc(OC(F)F)cc3[nH]2)c1OC (centres undefined), the Potency was “inactive”.
For CN1c2ccccc2C(=O)N2CCc3c([nH]c4ccccc34)C21 (centres undefined), the Potency was “inactive”.
In the case of COc1cccc(OC)c1-c1cc(C(=O)NC2(C(=O)O)C3CC4CC(C3)CC2C4)nn1-c1ccnc2cc(Cl)ccc12 (centres undefined), the Potency is reported as “inactive”.
For CCOC(=O)N1CCN([N+]([O-])=NOc2cc(ON=[N+]([O-])N3CCN(C(=O)OCC)CC3)c([N+](=O)[O-])cc2[N+](=O)[O-])CC1, the Potency was 2.35 µM (active).
